Bioassay records: PubChem, National Center for Advancing Translational Sciences (NCATS)
Sm TGR block = qHTS Assay for the Inhibitors of Schistosoma Mansoni Peroxiredoxins; Schistosoma mansoni thioredoxin glutathione reductase (TGR), Q962Y6; purified TGR, DTNB reduction, TNB absorbance 405 nm; Potency, µM (top dose mostly 114 µM), usual class: inhibitors; actives 3% (n = 360,000); note: nearly all actives have a fitted effect of over 60% in size
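First, TGR (20 nM dispensed) and NADPH were mixed with compound. Second, a 15 min room-temperature incubation followed. Third, further NADPH and then DTNB were added to start the reaction. Finally, TNB absorbance was monitored kinetically.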
Pf growth 96h = Primary qHTS for delayed death inhibitors of the malarial parasite plastid, 96 hour incubation. P. falciparum luciferase reporter growth, 96 h. Potency, µM (series often up to 28.7 µM), actives largely listed as inhibitors. actives 6.9% (n = 320,000). AID 504834, 2011
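Cell-based qHTS: luciferase-tagged P. falciparum in erythrocytes (2% hematocrit, 0.05% parasitemia final) incubated with compounds for 96 hours, 37 C, 5% CO2; luciferase detection reagent then added and luminescence measured.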
Pf growth 48h = Primary qHTS for delayed death inhibitors of the malarial parasite plastid, 48 hour incubation | P. falciparum luciferase growth in erythrocytes, 48 h | Potency, µM (top dose mostly 28.7 µM), usual class: inhibitors | actives 5.9% (n = 310,000) | AID 504832, 2011
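Growth was read as firefly luciferase luminescence after a 48 h, 37 C, 5% CO2 exposure of compounds to reporter-bearing P. falciparum cultures (0.1% parasitemia, 2% hematocrit final) in Albumax-supplemented RPMI 1640.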
FBPA Giardia inh = qHTS Assay for Inhibitors of Fructose-1,6-bisphosphate Aldolase from Giardia Lamblia | A8B2U2 | purified Giardia FBPA | Potency, µM (series often up to 59.6 µM), actives largely listed as inhibitors | actives 0.71% (n = 290,000) | AID 2451, 2010; note: nearly all actives have a fitted effect of over 55% in size
Target sequence (A8B2U2 whole entry, looked up): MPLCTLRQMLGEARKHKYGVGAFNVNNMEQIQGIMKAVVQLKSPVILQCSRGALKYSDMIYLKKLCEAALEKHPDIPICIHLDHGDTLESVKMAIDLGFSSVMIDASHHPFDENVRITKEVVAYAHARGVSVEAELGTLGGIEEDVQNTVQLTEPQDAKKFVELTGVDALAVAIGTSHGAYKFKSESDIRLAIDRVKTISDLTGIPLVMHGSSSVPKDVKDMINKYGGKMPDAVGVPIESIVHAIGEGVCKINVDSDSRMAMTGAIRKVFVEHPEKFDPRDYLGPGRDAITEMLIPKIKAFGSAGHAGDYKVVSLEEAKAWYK
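Giardia FBPA (40 nM reagent) was preincubated 10 min at RT with compound (up to 57.5 uM final), then substrate plus GAPDH/TPI/NAD/arsenate coupling system with diaphorase/resazurin was added; resorufin fluorescence (525/598 nm) was read after 20 min.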
HCMV inh = qHTS Assay for inhibitors of the human cytomegalovirus (HCMV); HFF cells, HCMV-luciferase reporter, 72 h; active compounds read low; activity change, negative = inhibition, % at 57.5 µM; actives 4.5% (n = 410,000); AID 1259415, 2018; in the data active = activity change below about -60%; inconclusive = no clear call, values can overlap the other calls; inactive = above about -39%
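Compounds were evaluated in HFFs infected with an HCMV luciferase reporter virus (MOI 1 PFU/cell). Luciferase in lysates collected 72 h post infection served as the replication measure.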
A number is an active result; . = inactive; ? = inconclusive; / = no result shown. An excerpt weighted towards active compounds, which were near 14% of everything screened. Unless noted, calls come from the whole dose curve; as a rule, active = well fitted curve in the direction sought with a large enough effect; inconclusive = small, poorly fitted or top-dose-only effect, or another doubt; inactive = no such curve, though single readings can be large; an effect the other way counts as inactive or inconclusive.

SMILES	Sm TGR block	Pf growth 96h	Pf growth 48h	FBPA Giardia inh	HCMV inh
Cc1cccc(C(=O)N[C@H](C(=O)Nc2ncc(C)s2)C(C)C)c1	.	?	?	.	-107
O=S(=O)(c1ccc(NC(=S)Nc2ccccc2)cc1)N1CCOCC1	45µM	.	.	.	.
CCCC(C(=O)Nc1ccc(S(=O)(=O)N2CCOCC2)cc1)c1ccccc1 (centres undefined)	.	9.28µM	13.1µM	/	.
FC(F)Oc1ccc(-n2cc(-c3ccccc3)[n+]3c2CCCCC3)cc1	.	?	1.17µM	.	.
COc1cccc(Nc2ncc3nc(-c4cn(C)c5ccccc45)c(=O)n(C[C@H]4CCCO4)c3n2)c1	/	/	/	.	/
CCOc1ccc2nc(Cl)c(/C=C/C(=O)c3ccco3)cc2c1	?	/	.	.	.
CC[C@@H]1C/C=C\Cc2ccccc2[C@H](C(=O)C[C@H](O)CC(C)=O)OC1=O	/	/	/	/	.
Cc1cc(-c2ccc(Cl)cc2)c(C#N)c(N)n1	.	.	/	.	.
O=C1NC(Cc2ccccc2)c2nc3cc(F)ccc3c(=O)n2-c2ncccc21 (centres undefined)	/	/	/	/	.
Cc1nn(-c2ccccc2)c(OC(=O)c2ccccc2F)c1S(=O)(=O)c1ccccc1	.	/	/	/	.
Cc1ccc(SC2=C(Sc3ccc(C)cc3)C(=O)c3ccccc3C2=O)cc1	?	0.74µM	0.41µM	?	.
O=P(/C(=N/O)N1CCCCC1)(N1CCOCC1)N1CCOCC1	.	.	.	.	.
Cc1ccc2ncc3c(-c4ccc(F)cc4)nn(-c4cccc(F)c4)c3c2c1	.	/	/	/	.
Cc1ccccc1Cn1nc(C)c(NC(=O)c2cc3nc(-c4ccco4)cc(C(F)(F)F)n3n2)c1C	.	/	13.1µM	.	.
Cn1cc(/C=N/NC(=O)COc2ccccc2[N+](=O)[O-])c2ccccc21	.	.	.	.	-64
CC12CN3CC(C)(CN(C1)C3c1c[nH]c3ccccc13)C2=O (centres undefined)	/	.	.	.	.
Cc1ccc([N+](=O)[O-])c2cccnc12	.	.	.	.	.
CC12CCC(=O)N1C(C(=O)Nc1ccc(SC(F)F)cc1)CS2 (centres undefined)	.	.	.	/	.
CC1=CC(=O)C(C(C)C)=C/C1=N/OS(=O)(=O)c1ccccc1	25.1µM	?	0.465µM	19.9µM	-88.5
Cc1[nH]c2ccccc2c1C(=O)CSC(=S)N(C)C1CCCCC1	.	.	?	.	.
Cc1ccccc1CN1CCN(C(=O)CC(C)C)CC1	50µM	10µM	.	.	.
CCOc1ccccc1NS(=O)(=O)c1c(C(=O)OC)sc2cccc(F)c12	.	/	/	/	.
COc1cccc(NC(=O)c2oc3ccc(S(=O)(=O)N(C)C4CCCCC4)cc3c2C)c1	.	/	/	/	.
O=C(/C=C/c1ccc(Cl)cc1Cl)OCC(=O)N1CCCC1	.	.	.	/	.
CCCC(C(=O)Nc1ccc(C)c(S(=O)(=O)N2CCOCC2)c1)c1ccccc1 (centres undefined)	.	?	10.4µM	/	?
SMILES	Sm TGR block	Pf growth 96h	Pf growth 48h	FBPA Giardia inh	HCMV inh
CC(CC(=O)Nc1cccc(S(=O)(=O)N2CCCCC2)c1)c1ccccc1 (centres undefined)	.	?	?	/	.
O=C(Nc1ccc(S(=O)(=O)N2CCOCC2)cc1)C1CCN(S(=O)(=O)c2ccccc2)CC1	.	2.9µM	?	/	.
CCCN(CC(=O)Nc1ccccc1C)C(=O)CCl	14µM	1.7µM	?	.	-99
CC(=O)NC12CC3CC(C1)CC(C(=O)Nc1nccs1)(C3)C2	.	6.57µM	?	.	.
CCc1cccc2c(C(=O)CN3C(=O)NC4(CCc5ccccc54)C3=O)c[nH]c12 (centres undefined)	.	?	?	/	-69
O=C(COC(=O)c1ccc([N+](=O)[O-])o1)Nc1nc2ccccc2s1	28µM	.	.	.	.
O=C(O)c1cc(-c2ccco2)nn1-c1cccc(Cl)c1	63.1µM	.	.	.	.
CCOc1cc(CN2CCN(C(=O)c3cccc4ccccc34)CC2)ccc1OC	.	?	8.3µM	?	.
Cc1ccc(-n2nc(-c3ccco3)cc2C(=O)O)c(C)c1	11.2µM	.	.	.	.
